Test results as given in paper PMC4336329 (PLoS ONE, 2015).
The whole screen tested about 310,000 compounds, of which about 14,000 (4.5%) showed an effect of 50% or more. The effect is printed as a negative number. This is one part of a sample in which strong results are shown more often than they occur. Where a SMILES comes first, the peptide text is derived from it. The star is where a group is joined. Boc = CC(C)(C)OC(=O)*

These molecules were tested against human ether-à-go-go-related gene (hERG) potassium channel (human, UniProt Q12809) (assay: primary screen, population patch clamp on CHO cells stably expressing hERG; higher = less effect of the substance).
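Note: peak tail current of the secondary pulse compared with the same well before compound.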

human ether-à-go-go-related gene (hERG) potassium channel, sequence (Q12809 whole entry, looked up): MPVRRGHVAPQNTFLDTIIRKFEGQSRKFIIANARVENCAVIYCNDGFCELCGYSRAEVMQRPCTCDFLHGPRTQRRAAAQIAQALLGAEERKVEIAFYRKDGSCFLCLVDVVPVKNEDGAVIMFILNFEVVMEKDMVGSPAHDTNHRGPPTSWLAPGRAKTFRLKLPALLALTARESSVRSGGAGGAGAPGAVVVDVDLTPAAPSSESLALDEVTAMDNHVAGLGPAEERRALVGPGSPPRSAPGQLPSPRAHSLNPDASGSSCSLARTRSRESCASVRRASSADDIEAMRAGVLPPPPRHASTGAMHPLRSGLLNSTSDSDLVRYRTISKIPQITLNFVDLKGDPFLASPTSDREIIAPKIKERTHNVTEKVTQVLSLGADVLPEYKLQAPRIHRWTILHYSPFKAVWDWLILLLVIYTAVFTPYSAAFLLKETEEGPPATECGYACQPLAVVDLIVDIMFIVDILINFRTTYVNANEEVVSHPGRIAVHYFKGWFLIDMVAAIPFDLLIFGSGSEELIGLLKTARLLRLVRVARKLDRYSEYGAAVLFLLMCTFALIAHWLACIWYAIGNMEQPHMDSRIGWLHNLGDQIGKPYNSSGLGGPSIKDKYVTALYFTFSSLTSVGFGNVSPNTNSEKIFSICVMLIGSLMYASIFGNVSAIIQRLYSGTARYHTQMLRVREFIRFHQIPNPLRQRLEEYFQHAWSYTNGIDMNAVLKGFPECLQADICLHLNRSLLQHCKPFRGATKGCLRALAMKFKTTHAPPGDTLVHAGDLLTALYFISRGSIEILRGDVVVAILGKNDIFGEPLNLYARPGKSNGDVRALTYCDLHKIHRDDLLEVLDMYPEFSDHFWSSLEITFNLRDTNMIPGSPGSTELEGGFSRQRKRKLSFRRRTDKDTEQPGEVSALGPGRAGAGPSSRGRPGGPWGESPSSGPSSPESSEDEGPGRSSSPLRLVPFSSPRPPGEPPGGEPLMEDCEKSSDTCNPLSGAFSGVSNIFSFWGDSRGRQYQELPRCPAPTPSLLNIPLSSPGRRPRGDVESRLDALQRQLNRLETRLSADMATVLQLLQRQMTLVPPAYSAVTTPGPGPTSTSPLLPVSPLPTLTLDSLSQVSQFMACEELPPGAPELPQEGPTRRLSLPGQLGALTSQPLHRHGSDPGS

Row | SMILES | hERG current change (%, negative = inhibition) at 10uM
1 | CCC(C)CN1CCC(CO)(Cc2ccccc2Cl)CC1 (stereo not shown) | -30%
2 | CC(C)Sc1cc(N2CCCC2)nc(-c2ccccc2)n1 | -5.24%
3 | COc1ccc(NC(=O)C2Cc3ccccc3O/C2=N\O)cc1 (stereo not shown) | 13.8%
4 | CCOC(=O)C1CCN(C(=O)Nc2ccc3oc(C)nc3c2)CC1 | 7.35%
5 | CC(=O)OCCn1c(=O)c2cc3c(=O)n(CCOC(C)=O)c(=O)c3cc2c1=O | -4.39%
6 | Nc1[nH]n2c(=O)cc(-c3ccccc3)nc2c1N=Nc1ccccc1 | 11%
7 | CCSC1=NCCN1C(=O)c1c(-c2ccccc2Cl)noc1C | -20.6%
8 | COc1ccccc1CC(=O)NC1CCCc2ccccc21 (stereo not shown) | -32.8%
9 | COc1cccc(CN2CCN(C(=O)c3cc(-c4ccncc4)nc4ccc(C)cc34)CC2)c1 | -71%
10 | O=C(NCC12CC3CC(C1)CC(CNC(=O)N1CCCC1)(C3)C2)N1CCCC1 | -3.73%
11 | O=C(c1cccn2c(=O)c3ccccc3nc12)N1CCN(Cc2ccc3c(c2)OCO3)CC1 | -67.7%
12 | COc1ccc(/C=C(/NC(=O)c2ccccc2)C(=O)N2CCC(C)CC2)cc1 | -38.4%
13 | CCCNC(=O)c1ccc(N2CCC3(CC2)CC(c2ccccc2)=NO3)c(NC(=O)c2cccc(OC)c2)c1 | -68.6%
14 | O=C(O)C(=O)O.c1ccc(COc2ccc(OCCN3CCCC3)cc2)cc1 | -60.3%
15 | Cc1cc(C(=O)Nc2ccc3c(c2)OCCO3)c(C)o1 | 4.25%
16 | Cc1oc(-c2ccc(F)cc2F)nc1CN1C[C@@H]2C[C@@H](C1)c1cccc(=O)n1C2 | -74.4%
17 | COc1ccccc1C(=O)Nc1ccccc1C(=O)NC1CCCCC1 | -1.19%
18 | CCN(CC)S(=O)(=O)c1cc(NC(=O)Cn2cnc3ccccc3c2=O)ccc1C | -54.8%
19 | CC(C)CC(=O)CN1C(=O)C2(OCCO2)c2ccccc21 | 13.2%
20 | CCCN1CCC(N2CCN(c3cccc(C(F)(F)F)c3)CC2)CC1 | -75.3%
21 | CC(=O)Oc1cccc(C(=O)Nc2ccccc2NC(=O)c2cccc(OC(C)=O)c2)c1 | 9.7%
22 | Cc1ccc(C(c2cc(Cl)c3cccnc3c2O)N2CCN(C)CC2)cc1 (stereo not shown) | -9.97%
23 | Cc1nn(Cc2nnc(SCC(=O)Nc3cccc(C(F)(F)F)c3)n2C)c(C)c1[N+](=O)[O-] | -57.7%
24 | Cc1cc(S(=O)(=O)Nc2ccc(C(=O)N3CCN(C(=O)c4ccco4)CC3)cc2)ccc1F | -64.4%
25 | CCOc1ccc(NC(=S)N(CCOC)C2CCN(C(C)C)CC2)cc1 | -29%
26 | COC(=O)c1ccc(CSc2nnc(NC(C)C)s2)o1 | 29.8%

Row | SMILES | hERG current change (%, negative = inhibition) at 10uM
27 | COc1ccc(S(=O)(=O)N(C)C)cc1NC(C)C(=O)Nc1cccc(C#N)c1 (stereo not shown) | -23.5%
28 | CC1C(C#N)=C(N)OC2=C1C(=O)CC(C)(C)C2 (stereo not shown) | 9.35%
29 | N/C(=N\N=C\c1ccco1)SC1CC(=O)N(c2ccccc2)C1=O (stereo not shown) | 17.1%
30 | CC(C)C[C@@H](CO)N1CCN(Cc2cccnc2)CCC1=O | 3.69%
31 | O=[N+]([O-])c1ccccc1S(=O)(=O)N(CC(O)CN1CCCCC1)c1ccccc1 (stereo not shown) | -29.9%
32 | COc1ccc(C(=O)OCC(=O)c2ccc(C3CCCCC3)cc2)cc1 | 5.66%
33 | Cc1ccc(S(=O)(=O)Nc2cc(C(=O)N3CCOCC3)ccc2N2CCCCC2)cc1 | -20.5%
34 | Cc1cc(N2CCN(c3ccccn3)CC2)n2nc(C)nc2n1 | -51.4%
35 | COC(=O)CSc1nc(C)cc(N2CCOCC2)n1 | 7.89%
36 | COc1ccc(N2CCN(CC(=O)Nc3ccc(C)c(C)c3)CC2)cc1 | -17.3%
37 | O=C(Cc1ccccc1)NNC(=S)NC(=O)c1cccnc1 | 14.7%
38 | Cc1nonc1C1CCCN1Cc1cn[nH]c1-c1ccc(-c2ccccc2)cc1 (stereo not shown) | -24.6%
39 | CCc1sc(C(C2C(=O)CC(C)(C)CC2=O)C2C(=O)CC(C)(C)CC2=O)cc1[N+](=O)[O-] | -5.07%
40 | O=C(O)c1ccc(-c2ccc(OS(=O)(=O)c3ccccc3F)cc2)cc1 | 9.84%
41 | Cl.Clc1ccc(-c2ccc(CNCc3ccccn3)o2)cc1 | -52.4%
42 | CN1CCN(CCOc2ccc(Cl)c(Cl)c2)CC1.O=C(O)C(=O)O | -22.3%
43 | O=S(=O)(Nc1ccc(Br)cc1)c1cccc2nonc12 | 5.71%
44 | COc1ccc(CC(=O)N(C)Cc2cccc(OC)c2OC)cc1S(=O)(=O)N1CCOCC1 | -5.58%
45 | COc1ccc(N2CCN(C(=O)c3ccc(Br)o3)CC2)cc1 | -17%
46 | COC(=O)C(Cc1ccccc1)NC(=O)C(CC(C)C)NC(=O)OC(C)(C)C (stereo not drawn) (Boc-Leu-Phe-OMe; configuration not given here) | 10.7%
47 | CCOC(=O)N1CCC(NC(=O)C2CCCN(c3nc4ccccc4o3)C2)CC1 (stereo not shown) | -28.4%
48 | Cc1ccc(S(=O)(=O)N(C)C)cc1NC(=O)COC(=O)Cc1ccsc1 | -79%
49 | Cc1ccc(C(=O)CSc2nnc(-c3cccnc3)n2N)cc1 | -15.2%
50 | CC(C)(C)C(=O)CNS(=O)(=O)c1ccc(S(=O)(=O)NC2CC2)cc1 | 12.3%
51 | CCOP(=O)(OCC)C(NC(=O)Nc1cccc(Cl)c1)c1ccccc1 (stereo not shown) | 5.75%
52 | COc1ccc(S(=O)(=O)N2CCN(C(C)C(=O)Nc3ccc(C(C)C)cc3)CC2)cc1 (stereo not shown) | -20.6%
